Test results as given in PubChem BioAssay AID2496 (Sanford-Burnham Center for Chemical Genomics, 2010).
Unmarked numbers belong to inactive results. Activity calls are given as the source filed them. Cut-off read from the data, not from the text of the source: active = IC50 below about 40 µM; inactive = the rest.

assay: compound optical interference in time-resolved FRET – biochemical, fluorescence ratio, artefact control, SAR follow-up (AID 2496); conditions: HTRF spectral interference counter-screen

Row | Compound | IC50
1 | CCOC(=O)N1CCN(C(=O)c2ccc3nc(-c4ccco4)c(-c4ccco4)nc3c2)CC1 | 6.55 µM (active)
2 | CC(/C=C/c1ccco1)=NNC(=O)c1cccnc1 | > 50 µM
3 | O=C(Nc1ccc2nc(-c3ccco3)c(-c3ccco3)nc2c1)N1CCOCC1 | 7.32 µM (active)
4 | Nc1ccc(-c2nc3c(Cl)c(N)ccc3[nH]2)cc1 | 5.59 µM (active)
5 | CCCCc1ccc(/C=C2\C(=O)c3ccccc3C(O)=C2C(=O)OCC)cc1 | 4.14 µM (active)
6 | O=C(COC(=O)c1c2c(nc3ccccc13)/C(=C/c1ccco1)CC2)NC1CCCC1 | 4.42 µM (active)
7 | CN(C(=O)COC(=O)c1cc(-c2ccco2)nc2ccccc12)C1CCS(=O)(=O)C1 (configuration not stated) | 26.6 µM (active)
8 | O=C(NN=Cc1ccc(F)cc1)c1cc(-c2ccco2)nc2ccccc12 | > 50 µM
9 | Cc1ccc(/C=C/C(=O)NCc2ccc(S(N)(=O)=O)cc2)o1 | > 50 µM
10 | CNc1nc(-c2ccccc2)[n+](-c2ccc(C)cc2)s1 | > 50 µM
11 | COc1ccc(NC(=O)c2cc(-c3ccco3)nc3ccccc23)cc1S(=O)(=O)N1CCOCC1 | 37.2 µM (active)
12 | CC(=O)NS(=O)(=O)c1ccc(NC(=O)/C=C/c2ccc(C)o2)cc1 | > 50 µM
